According to PubChem BioAssay (NCATS):
Inconclusive results are not listed. A call without a number means that no potency is given here. Calls of active or inactive are those of the source. Unless noted, calls come from the whole dose curve; as a rule, active = well fitted curve in the direction sought with a large enough effect; inconclusive = small, poorly fitted or top-dose-only effect, or another doubt; inactive = no such curve, though single readings can be large; an effect the other way counts as inactive or inconclusive.

Columns and labels:
[1] = target: Glutaminase kidney isoform, mitochondrial (Homo sapiens) (UniProt O94925); assay: qHTS for Inhibitors of Glutaminase (GLS): LOPAC Validation (AID 624146); note: nearly all actives have a fitted effect of over 60% in size; note: potency is the fitted concentration of half-maximal effect
Glutaminase kidney isoform, mitochondrial (Homo sapiens), sequence (O94925 whole entry, looked up, canonical isoform): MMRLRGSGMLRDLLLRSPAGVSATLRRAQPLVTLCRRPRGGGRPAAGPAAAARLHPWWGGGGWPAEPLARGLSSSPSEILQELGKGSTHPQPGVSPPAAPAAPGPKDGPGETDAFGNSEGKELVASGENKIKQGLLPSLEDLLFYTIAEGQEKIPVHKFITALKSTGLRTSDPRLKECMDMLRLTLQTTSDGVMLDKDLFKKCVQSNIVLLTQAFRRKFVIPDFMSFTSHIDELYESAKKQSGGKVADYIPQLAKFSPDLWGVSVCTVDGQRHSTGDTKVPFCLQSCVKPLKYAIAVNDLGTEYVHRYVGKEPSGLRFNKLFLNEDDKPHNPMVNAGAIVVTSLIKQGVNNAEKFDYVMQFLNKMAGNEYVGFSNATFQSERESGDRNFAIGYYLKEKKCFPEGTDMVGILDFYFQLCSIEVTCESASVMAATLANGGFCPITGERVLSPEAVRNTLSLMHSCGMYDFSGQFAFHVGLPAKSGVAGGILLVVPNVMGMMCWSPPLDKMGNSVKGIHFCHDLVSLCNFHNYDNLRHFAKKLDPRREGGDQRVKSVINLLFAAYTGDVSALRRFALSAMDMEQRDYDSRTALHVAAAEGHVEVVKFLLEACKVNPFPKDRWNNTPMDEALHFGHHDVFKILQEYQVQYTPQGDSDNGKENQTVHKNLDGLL
Outline: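 Enzyme dispensed in phosphate buffer (45 mM, pH 8.2, 0.02% Tween-20), compounds pinned in, then 1 mM L-glutamine solution and the glutamate oxidase–HRP–Amplex Red mix added; fluorescence read immediately and again after 30 min at room temperature.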

[2] = qHTS of Trypanosoma Brucei Inhibitors: LOPAC Validation (AID 624147); note: potency is the fitted concentration of half-maximal effect
Outline: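 Glycolytic pyruvate kinase of T. brucei was incubated with substrate, test compound and 130 uM ADP for 45 minutes at room temperature. Luminescent Kinase-Glo Plus signal was measured after 10 minutes.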

[3] = target: Glucagon-like peptide 1 receptor (Homo sapiens) (UniProt P43220); assay: qHTS of GLP-1 Receptor Agonists: LOPAC Validation (AID 624148);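 note: higher luminescence signal means agonism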
Glucagon-like peptide 1 receptor (Homo sapiens), sequence (P43220 whole entry, looked up): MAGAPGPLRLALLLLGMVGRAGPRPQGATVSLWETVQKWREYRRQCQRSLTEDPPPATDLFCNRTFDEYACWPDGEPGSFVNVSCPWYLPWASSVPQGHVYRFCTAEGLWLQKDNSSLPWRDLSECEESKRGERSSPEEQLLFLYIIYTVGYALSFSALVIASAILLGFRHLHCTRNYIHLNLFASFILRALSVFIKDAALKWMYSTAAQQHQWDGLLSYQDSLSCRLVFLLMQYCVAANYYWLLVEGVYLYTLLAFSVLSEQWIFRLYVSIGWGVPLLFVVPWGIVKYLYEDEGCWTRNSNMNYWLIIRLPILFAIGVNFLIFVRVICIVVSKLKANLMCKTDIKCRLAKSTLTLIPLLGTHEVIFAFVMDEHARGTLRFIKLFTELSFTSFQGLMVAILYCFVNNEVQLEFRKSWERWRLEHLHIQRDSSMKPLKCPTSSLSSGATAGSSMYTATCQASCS
Outline: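 HEK293 cells stably co-expressing a cAMP-responsive luciferase reporter and a hypersensitive GLP-1R were plated 12 h at 37 °C and exposed to compounds for 4-6 hr at 37 °C, 5% CO2. Luminescence was read 12 min after adding detection reagent.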

[4] = qHTS of Nrf2 Activators: LOPAC Validation (AID 624149)
Outline: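 AREc32 cells carrying an ARE-driven firefly luciferase were grown overnight in OPTI-MEM with 5% FBS, then exposed to compounds for 24 hr at 37 deg C. Luciferase signal was read after 30 min with Steady-Glo at RT.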

[5] = HTS Assay for Allosteric Antagonists of the Human D2 Dopamine Receptor: Hit Validation in HTRF (AID 624455);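 note: stable D1 dopamine receptor cell line scored for blocking the D1 response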
Outline: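 Hits were examined in an HTRF assay using cells stably expressing the D1 dopamine receptor, scoring inhibition of the D1-mediated response. The preceding primary screen tracked calcium flux after an EC80 dopamine addition in force-coupled, inducible Hek293 Trex D2 cells.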

[6] = Cytotoxicity counterscreen for NFkB agonists and antagonists (AID 624476);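 note: cells exposed to compound for 48 hours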; note: potency is the fitted concentration of half-maximal effect
[7] = qHTS Assay for Identification of Small Molecule Agonists for NFkB Signaling Pathway. (AID 624478)
Outline: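 NFkB-bla ME-180 cells (beta-lactamase reporter under NFkB response element) were plated overnight, treated with compound plus TNF alpha at 10 pM final (its EC50) for 5 hrs at 37 C, then loaded with LiveBLAzer substrate for 2 hrs.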

[8] = qHTS Assay for Identification of Small Molecule Antagonists for NFkB Signaling Pathway. (AID 624479; calls by dose curve;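 note: pathway stimulated with TNF alpha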)

Structure (SMILES) | Potency [1] | Potency [2] | outcome [3] | outcome [4] | Potency [5] | Potency [6] | outcome [7] | outcome [8]
OCC1O[C@H](O)C(Cl)C(O)C1O (some centres undefined) | inactive | inactive | inactive | inactive | inactive | – | – | –
N[C@@H](CC(=O)O)C(=O)O | inactive | inactive | inactive | inactive | inactive | – | – | –
CCCCN1CCC(n2c(=O)[nH]c3ccccc32)CC1 | inactive | inactive | inactive | inactive | inactive | – | – | –
CN(C)C(N)=NCCC[C@H](N)C(=O)O | inactive | inactive | inactive | inactive | inactive | – | – | –
C[N+]1(C)CCC(OC(=O)C(c2ccccc2)c2ccccc2)CC1 | inactive | inactive | inactive | inactive | inactive | – | – | –
O=C(O)CC[C@@H](C(=O)O)N1C(=O)c2ccccc2C1=O | inactive | inactive | inactive | inactive | inactive | – | – | –
OC[C@H]1O[C@@H](n2cnc3c(Nc4ccccc4)ncnc32)[C@H](O)[C@@H]1O | inactive | inactive | inactive | inactive | inactive | – | – | –
CCCCCC(O)c1cccc(OCc2ccc3ccccc3n2)c1 (centres undefined) | inactive | inactive | inactive | inactive | inactive | – | – | –
CCOC(=O)C1=C(C)NC(C)=C(C(=O)OCC)C1c1c(F)c(F)c(F)c(F)c1F | inactive | inactive | inactive | inactive | inactive | – | – | –
CO/N=C(\C(=O)N[C@@H]1C(=O)N2C(C(=O)O)=C(COC(C)=O)CS[C@H]12)c1csc(N)n1 | inactive | inactive | inactive | inactive | inactive | – | – | –
COc1cc(C(O)CO)ccc1OS(=O)(=O)O (centres undefined) | inactive | inactive | inactive | inactive | inactive | – | – | –
CCc1c(C(=O)NCCc2ccc(N3CCCCC3)cc2)[nH]c2ccc(Cl)cc12 | inactive | inactive | inactive | inactive | inactive | – | – | –
CCCCC#Cc1nc(NC)c2ncn([C@@H]3O[C@H](CO)[C@@H](O)[C@H]3O)c2n1 | inactive | inactive | inactive | inactive | inactive | – | – | –
O=S(=O)(c1cccc2c(I)cccc12)N1CCCNCC1 | inactive | inactive | inactive | inactive | inactive | – | – | –
CC(C)(C=O)Cc1cc(C(C)(C)C)c(O)c(C(C)(C)C)c1 | 2510 nM (active) | inactive | inactive | inactive | inactive | – | – | –
NCCSSCCN | inactive | inactive | inactive | inactive | inactive | – | – | –
CN(C)c1nc2c(Br)c(Br)c(Br)c(Br)c2[nH]1 | inactive | inactive | inactive | inactive | inactive | – | – | –
O=C(O)c1cc(=O)c2ccccc2[nH]1 | inactive | inactive | inactive | inactive | inactive | – | – | –
O=[N+]([O-])c1ccc(CSc2ncnc3c2ncn3[C@@H]2O[C@H](CO)[C@@H](O)[C@H]2O)cc1 | inactive | inactive | inactive | inactive | inactive | – | – | –
C=C[C@@H]1CN2CC[C@@H]1C[C@H]2[C@H](O)c1ccnc2ccc(OC)cc12 | inactive | inactive | – | inactive | inactive | – | – | –
Oc1cc(O)cc(/C=C/c2ccc(O)c(O)c2)c1 | 2000 nM (active) | 13500 nM (active) | inactive | – | inactive | – | – | –
CN1CC(=O)N/C1=N/C(=O)Nc1cccc(Cl)c1 | inactive | inactive | inactive | inactive | inactive | inactive | inactive | inactive
CN1C2CC(OC(=O)[C@H](CO)c3ccccc3)CC1C1OC12 (some centres undefined) | inactive | inactive | inactive | inactive | inactive | – | – | –
O=C(O)c1cc(=O)c2c(Cl)cc(Cl)cc2[nH]1 | inactive | inactive | inactive | inactive | inactive | – | – | –
CCCCCCCCCCCCCCCC(=O)NCC(COP(=O)([O-])OCC[N+](C)(C)C)OCC (centres undefined) | inactive | inactive | inactive | inactive | inactive | – | – | –
Nc1nc(Cl)nc2c1ncn2[C@@H]1O[C@H](CO)[C@@H](O)[C@H]1O | inactive | inactive | – | inactive | inactive | – | – | –
NC(CCCP(=O)(O)O)C(=O)O (centres undefined) | inactive | inactive | inactive | inactive | inactive | – | – | –
CSc1nc(N)c2ncn([C@@H]3O[C@H](COP(=O)(O)OP(=O)(O)OP(=O)(O)O)[C@@H](O)[C@H]3O)c2n1 | inactive | inactive | inactive | inactive | inactive | – | – | –

Structure (SMILES) | Potency [1] | Potency [2] | outcome [3] | outcome [4] | Potency [5] | Potency [6] | outcome [7] | outcome [8]
CC1(C)CCC=[N+]1[O-] | inactive | inactive | inactive | inactive | inactive | – | – | –
CN(C)CCCO[C@@H]1[C@H]2OC(C)(C)O[C@H]2O[C@@H]1[C@H](O)CO | inactive | inactive | inactive | inactive | inactive | – | – | –
NC[C@H]1O[C@@H](n2cnc3c(N)ncnc32)[C@H](O)[C@@H]1O | inactive | inactive | inactive | inactive | inactive | – | – | –
OC[C@H]1O[C@@H](n2cnc3c(NC4CCCCC4)ncnc32)[C@H](O)[C@@H]1O | inactive | inactive | inactive | inactive | inactive | – | – | –
Cc1cc(NC(=O)Nc2ccc3c(ccn3C)c2)sn1 | inactive | inactive | inactive | inactive | inactive | – | – | –
C=C[C@H]1CN2CC[C@@H]1C[C@@H]2[C@@H](O)c1ccnc2ccc(OC)cc12 | inactive | inactive | – | inactive | inactive | – | – | –
COc1cccc(C(=O)NCCN2CCN(c3ccc(Cl)cc3)CC2)c1 | inactive | inactive | – | inactive | inactive | – | – | –
CCCCCCCCc1ccc(-c2ccc(C(=O)O)cc2)cc1 | inactive | inactive | inactive | inactive | inactive | – | – | –
Clc1ccc(N2CCN(Cc3c[nH]c4ncccc34)CC2)cc1 | inactive | inactive | inactive | inactive | inactive | – | – | –
COc1ccc2c(c1)CCC1C2CC[C@@]2(C)C1CC[C@@H]2NCCCCCCN1C(=O)CCC1=O (some centres undefined) | inactive | inactive | inactive | inactive | inactive | – | – | –
Cn1ncc(S(=O)(=O)Cc2ccccc2)c(Br)c1=O | inactive | inactive | inactive | – | inactive | – | – | –
CC(C)CC(NP(=O)(O)O[C@@H]1O[C@@H](C)[C@H](O)[C@@H](O)[C@H]1O)C(=O)NC(Cc1c[nH]c2ccccc12)C(=O)O (some centres undefined) | inactive | inactive | – | inactive | inactive | – | – | –
Nc1nc(Nc2ccccc2)nc2c1ncn2[C@@H]1O[C@H](CO)[C@@H](O)[C@H]1O | inactive | inactive | – | inactive | inactive | – | – | –
C[N+](C)(CCCCCC[N+](C)(C)CCCN1C(=O)c2cccc3cccc(c23)C1=O)CCCN1C(=O)c2cccc3cccc(c23)C1=O | inactive | inactive | inactive | inactive | inactive | – | – | –
O=C(Nc1ccccc1)c1cc([N+](=O)[O-])ccc1Cl | inactive | inactive | inactive | inactive | inactive | – | – | –
O=C(/C=C/c1ccc(O)c(O)c1)OCCc1ccccc1 | 891 nM (active) | inactive | inactive | – | inactive | – | – | –
O=[N+]([O-])c1ccc2c(c1)S(=O)(=O)C=C2 | inactive | inactive | inactive | – | inactive | – | – | –
Nc1ncnc2c1c(I)cn2[C@@H]1C[C@H](N)[C@@H](O)[C@H]1O | inactive | inactive | inactive | inactive | inactive | – | – | –
c1ccc(-c2ccccn2)nc1 | inactive | inactive | inactive | inactive | inactive | – | – | –
CCCCC/C=C\CC(O)/C=C/c1cccc(CC(O)CCCCO)n1 (centres undefined) | inactive | inactive | inactive | – | inactive | – | – | –
CC(C)NC[C@H](O)COc1cccc2[nH]ccc12 | inactive | inactive | inactive | – | inactive | – | – | –
Nc1ncnc2c1ncn2[C@@H]1O[C@H](COP(=O)(O)OP(=O)(O)OP(=O)(O)OP(=O)(O)OC[C@@H]2O[C@H](n3cnc4c(N)ncnc43)[C@@H](O)[C@H]2O)[C@@H](O)[C@H]1O | inactive | inactive | – | inactive | – | – | – | –
Cc1cc(NC2CCCCC2)nc(-n2nc(C)cc2C)n1 | inactive | inactive | inactive | inactive | inactive | – | – | –
O=C(c1ccc(OCCCc2cnc[nH]2)cc1)C1CC1 | inactive | inactive | inactive | inactive | inactive | – | – | –
Oc1ccccc1O | 2000 nM (active) | inactive | inactive | – | inactive | – | – | –
O=C(/C=C/c1ccc(O)cc1)c1ccc(O)cc1O | 10000 nM (active) | inactive | inactive | – | inactive | – | – | –
C=CCc1cccc(/C=N/NC(=O)CN2CCN(Cc3ccccc3)CC2)c1O | – | – | – | – | – | 16600 nM (active) | inactive | –
